# Data: publication PMC4336329 (PLoS ONE, 2015)
# The whole screen tested about 310,000 compounds, of which about 14,000 (4.5%) showed an effect of 50% or more. Effects have a minus sign here. This excerpt belongs to a sample that is enriched for strong results.
# Target: human ether-à-go-go-related gene (hERG) potassium channel (human, UniProt Q12809)
# Test: primary screen, population patch clamp on CHO cells stably expressing hERG; higher = less effect of the substance
# 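Further: peak tail current of the secondary pulse compared with the same well before compound.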
# human ether-à-go-go-related gene (hERG) potassium channel, sequence (Q12809 whole entry, looked up): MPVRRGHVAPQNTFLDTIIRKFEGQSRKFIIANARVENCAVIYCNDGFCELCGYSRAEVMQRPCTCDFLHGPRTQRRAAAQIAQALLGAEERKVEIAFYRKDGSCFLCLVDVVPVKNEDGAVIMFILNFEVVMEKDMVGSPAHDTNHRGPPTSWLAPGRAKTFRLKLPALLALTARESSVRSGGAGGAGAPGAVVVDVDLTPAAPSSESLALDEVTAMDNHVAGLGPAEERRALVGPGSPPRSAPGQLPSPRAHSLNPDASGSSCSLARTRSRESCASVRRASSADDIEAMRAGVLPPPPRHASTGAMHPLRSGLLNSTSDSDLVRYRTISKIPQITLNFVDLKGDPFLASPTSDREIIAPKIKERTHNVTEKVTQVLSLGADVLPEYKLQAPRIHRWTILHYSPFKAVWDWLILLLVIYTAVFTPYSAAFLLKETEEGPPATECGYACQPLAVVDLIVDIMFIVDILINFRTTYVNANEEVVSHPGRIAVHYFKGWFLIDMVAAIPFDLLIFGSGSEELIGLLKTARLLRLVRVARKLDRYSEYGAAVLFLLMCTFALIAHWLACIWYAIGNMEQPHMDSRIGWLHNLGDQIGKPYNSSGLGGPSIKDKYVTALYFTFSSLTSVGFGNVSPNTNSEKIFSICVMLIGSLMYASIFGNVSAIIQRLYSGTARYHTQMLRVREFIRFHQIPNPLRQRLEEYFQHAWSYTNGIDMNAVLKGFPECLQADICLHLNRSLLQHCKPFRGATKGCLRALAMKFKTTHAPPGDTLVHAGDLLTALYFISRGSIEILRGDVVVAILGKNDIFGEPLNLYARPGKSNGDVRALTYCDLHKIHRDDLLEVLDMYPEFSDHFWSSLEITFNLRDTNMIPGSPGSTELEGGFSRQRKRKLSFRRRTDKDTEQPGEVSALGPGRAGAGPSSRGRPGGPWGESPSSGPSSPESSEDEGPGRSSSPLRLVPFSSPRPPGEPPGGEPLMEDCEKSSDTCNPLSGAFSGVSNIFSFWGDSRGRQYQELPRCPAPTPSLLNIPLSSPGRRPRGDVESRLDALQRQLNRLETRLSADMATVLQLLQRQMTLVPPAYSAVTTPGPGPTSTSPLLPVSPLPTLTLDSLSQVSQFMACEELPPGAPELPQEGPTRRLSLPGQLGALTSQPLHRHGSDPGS
row,SMILES,"hERG current change (%, negative = inhibition) at 10uM"
1,CC(Sc1ccccc1)C(=O)NCC(c1ccco1)N1CCCCC1 (stereo not shown),-9.36%
2,CCOCCn1c(CN2CCN(c3ccccc3)CC2)nc2c1c(=O)n(C)c(=O)n2C,-22.1%
3,O=C(CCCN1C(=O)C(c2ccccc2)Oc2cccnc21)Nc1cccc(F)c1 (stereo not shown),-50.2%
4,COc1cc(CNCCc2ccc(F)cc2)ccc1OCc1ccc(Cl)nc1.Cl,-68.2%
5,Cc1ccc(CS(=O)Cc2ccc(C(=O)NCCc3ccccc3)o2)cc1 (stereo not shown),-7.62%
6,CC(=O)N1CCN(c2ccccc2NC(=O)c2cccc3c(Cl)cccc23)CC1,-19.2%
7,COc1ccc(CNC(=O)C(C)Sc2nc3ccccc3c(=O)n2CC2CCCO2)cc1 (stereo not shown),-78.7%
8,Cc1ccc(C)c2[nH]c(=O)c(CN(CCCN(C)C)C(=O)NCc3ccccc3)cc12,-52.2%
9,COc1cccc(NC(=O)c2cc([N+](=O)[O-])ccc2NC(=O)CNCC2CCCO2)c1 (stereo not shown),-16.4%
10,Cn1c(N/N=C/c2c[nH]c3ccccc23)nc2ccccc21,-46.7%
11,COc1ccccc1CNC(=O)C(=O)NCC1OCCN1C(=O)c1cccs1 (stereo not shown),3.96%
12,Cc1ccc2c(c1)NCCO2,4.46%
13,COc1cccc(C2C(C#N)=C(N)Oc3cc(C)[nH]c(=O)c32)c1OC (stereo not shown),-10.4%
14,CCc1cccc(C)c1NC(=O)Cn1nc(C)n2cccc2c1=O,22.9%
15,COc1ccc(N2CCN(C(CNC(=O)Oc3ccccc3)c3cccnc3)CC2)cc1 (stereo not shown),-27.5%
16,CN(Cc1cn(C)nc1-c1ccccc1F)CC1CCN(Cc2ccccc2)CC1,-15.6%
17,O=C(Nc1cccc([N+](=O)[O-])c1)C12CC3CC(C1)CC(n1cnc([N+](=O)[O-])n1)(C3)C2,-67.8%
18,O=S(=O)(c1ccc(F)cc1)c1nc(-c2ccccc2F)oc1N1CCCCC1,-20%
19,CCC(C#CCN1CCCCC1)(CC)OCCC#N,2.57%
20,CCN1C(=O)/C(=C2\C=Cc3cc(C)ccc3N2CC)OC1=S,0.13%
21,O=C(Nc1ccccc1)c1ccc(NCCN2C(=O)CCC2=O)c([N+](=O)[O-])c1,10.9%
22,COc1ccc(N2CCN(C(=O)COC(=O)CCOc3ccc(C)cc3)CC2)cc1,9.09%
